Screening data deposited in PubChem by several laboratories.
ERp5 inh = inhibitors of ERp5-driven insulin aggregation, primary screen, biochemical, turbidity, absorbance 650 nm, single point; Protein disulfide-isomerase A6 (Homo sapiens), Q15084; 90 min; 0.05% of 350,000 active; inhibition, % at 9.99 µM;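 active = mean replicate inhibition above about 25%, with every replicate also reaching it, limit read from the data, passing the limit was not always enough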
Target sequence (Q15084 whole entry, looked up): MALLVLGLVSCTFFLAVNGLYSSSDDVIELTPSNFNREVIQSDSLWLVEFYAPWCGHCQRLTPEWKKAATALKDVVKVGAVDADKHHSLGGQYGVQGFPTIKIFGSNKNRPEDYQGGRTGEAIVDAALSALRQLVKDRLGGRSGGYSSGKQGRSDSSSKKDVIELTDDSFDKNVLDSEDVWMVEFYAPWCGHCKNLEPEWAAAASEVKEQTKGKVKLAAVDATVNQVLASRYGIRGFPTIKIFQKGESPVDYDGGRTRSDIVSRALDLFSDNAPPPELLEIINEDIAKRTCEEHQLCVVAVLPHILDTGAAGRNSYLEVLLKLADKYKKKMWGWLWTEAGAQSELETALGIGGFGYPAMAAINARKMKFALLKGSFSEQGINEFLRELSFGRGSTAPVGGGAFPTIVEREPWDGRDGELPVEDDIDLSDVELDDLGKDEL
NRP1-CendR mod = modulators of CendR peptide binding to NRP-1, primary screen, biochemical, fluorescence polarization, uHTS. Neuropilin-1 (Homo sapiens), O14786. FAM-RPARPAR peptide binding to NRP-1. inhibition, % at 25 µM. 0.85% of 360,000 active;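 active = inhibition or corrected inhibition above about 18%, plus a signal ratio from 0.5 to 1.5, limit read from the data, passing the limit was not always enough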
PDI inh = inhibitors of human PDI, primary screen, biochemical, turbidity, single point, plate reader | Protein disulfide-isomerase (Homo sapiens), P07237 | PDI insulin aggregation turbidity, A650, 90 min | inhibition, % at 10 µM | 0.052% of 350,000 active | AID 588391, 2011;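 active = mean inhibition across replicates of 30% or more, whatever share of single replicates reach that level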
ARNT-TACC3 inh = disruptors of ARNT/TACC3 protein interaction, primary screen, biochemical, AlphaScreen, single concentration; 0.66% of 390,000 active; inhibition, % at 9.99 µM; AlphaScreen His-ARNT PAS-B/GST-TACC3 binding, luminescence; TACC3 fragment carries E629A point mutation; Transforming acidic coiled-coil-containing protein 3 (Homo sapiens), Q9Y6A5; AID 623870, 2012;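 active = mean inhibition of replicates at least 50% and at least half of replicates each reaching 50%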;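 also: 0% = complete ARNT plus TACC3 wells and 100% = ARNT alone without TACC3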
ALR H2O2 inh = inhibitors of human ALR sulfhydryl oxidase, primary screen, biochemical, H2O2 detection, HRP-luminol luminescence, single point. purified ALR, DTT oxidation. inhibition, % (concentration not given with the values). FAD-linked sulfhydryl oxidase ALR (Homo sapiens), P55789. 3.8% of 290,000 active;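 active = mean replicate inhibition above about 79%, with every replicate also reaching it, limit read from the data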
Target sequence (P55789 whole entry, looked up): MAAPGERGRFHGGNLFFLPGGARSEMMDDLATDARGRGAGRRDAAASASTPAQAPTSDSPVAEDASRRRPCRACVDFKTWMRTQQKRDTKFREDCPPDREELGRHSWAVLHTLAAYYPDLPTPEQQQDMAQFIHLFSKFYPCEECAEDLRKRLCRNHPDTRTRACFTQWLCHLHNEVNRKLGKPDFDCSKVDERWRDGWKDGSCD
PglD inh = C. jejuni PglD acetyltransferase inhibitors, primary screen, biochemical, DTNB colorimetric, single point; UDP-N-acetylbacillosamine N-acetyltransferase PglD (Campylobacter jejuni); purified PglD enzyme, DTNB colorimetric CoA detection; inhibition, % at 12.5 µM; 0.098% of 360,000 active; AID 602405, 2012; in the data active = inhibition above about 16%, passing the limit was not always enough
An asterisk follows results filed as active. This is one part of a sample in which hits are shown more often than they occur.

What do the screens show for `COc1ccccc1-c1ccc2c(c1)[C@H]1[C@H](CCN1S(=O)(=O)c1cccc(C)c1)[C@@H](CO)N2`?
ERp5 inh: 4.4; ARNT-TACC3 inh: 5.8; PglD inh: -4.6

What do the screens show for `CCCC#Cc1ccc2c(c1)O[C@H](CN(C)Cc1cccnc1)[C@H](C)CN([C@@H](C)CO)S2(=O)=O`?
ERp5 inh: 4.7; ARNT-TACC3 inh: 23.1; PglD inh: 3.4

How did CSc1cnc2c(=O)[nH]c(=O)n(C)c2n1 do in these assays?
NRP1-CendR mod: 26.8*; PDI inh: -3.3; ALR H2O2 inh: -3.9

How did CN(C)C(=O)c1cccc(-c2ccc3c(c2)[C@@H]2[C@@H](CCN2S(=O)(=O)c2ccccc2)[C@@H](CO)N3)c1 do in these assays?
ERp5 inh: -0.8; ARNT-TACC3 inh: -1.2; PglD inh: -1.4

Results for Cc1cccc(NC(=S)NNC(=O)Cc2ccccc2)c1 ?
NRP1-CendR mod: 2.1; PDI inh: -4.9; ARNT-TACC3 inh: -7.5; ALR H2O2 inh: 9.9; PglD inh: 2.6

What do the screens show for `O=[N+]([O-])c1ccc(N/N=C2\CC3CC=CC23)cc1` (stereo unspecified)?
ERp5 inh: 1.1; NRP1-CendR mod: 14.0; PDI inh: -7.1; ARNT-TACC3 inh: 22.4; ALR H2O2 inh: 95.7*

How did O=C(N[C@H]1C=C[C@@H](CC(=O)N2CCCCC2)O[C@H]1CO)c1ccc2c(c1)OCO2 do in these assays?
ERp5 inh: -2.7; ARNT-TACC3 inh: -0.7; PglD inh: 15.8*

How did Nc1c(C(=O)OCC(=O)Nc2cccc([N+](=O)[O-])c2)[nH]c(=O)[nH]c1=O do in these assays?
ERp5 inh: 1.7; NRP1-CendR mod: -17.8; PDI inh: -1.4; ARNT-TACC3 inh: 16.4*; PglD inh: -0.7

What do the screens show for `CCCNC(=O)CS(=O)Cc1nc(-c2ccccc2C)oc1C` (stereo unspecified)?
ERp5 inh: 6.6; NRP1-CendR mod: -9.9; ARNT-TACC3 inh: -26.7; ALR H2O2 inh: 99.3*; PglD inh: 2.4

What do the screens show for `O=C(CN1CCCCC1)N1CCN(c2ccccc2)CC1`?
ERp5 inh: 5.4; NRP1-CendR mod: -0.5; PDI inh: -1.2; ARNT-TACC3 inh: 1.7; ALR H2O2 inh: 37.0; PglD inh: 5.8

What do the screens show for `CO[C@@H]1CN(C)C(=O)c2ccc(NC(C)=O)cc2OC[C@H](C)N(Cc2cncnc2)C[C@@H]1C`?
ERp5 inh: -3.9; PglD inh: 1.5

How did Cc1nnsc1C(=O)NNc1c(Cl)cccc1Cl do in these assays?
ERp5 inh: -0.2; NRP1-CendR mod: 6.8; PDI inh: 2.9; ARNT-TACC3 inh: -2.9; ALR H2O2 inh: 98.5*; PglD inh: 0.1

What do the screens show for `O=C(N[C@@H]1CC[C@H](CCn2cc(C3(O)CCCC3)nn2)O[C@H]1CO)C1CCCC1`?
ERp5 inh: -1.7; ARNT-TACC3 inh: -9.3; PglD inh: -2.2

What do the screens show for `CN(C)CC(=O)N1[C@H](CO)[C@H](c2ccccc2-c2cccc(C(=O)N(C)C)c2)[C@@H]1C#N`?
ERp5 inh: 0.8

How did O=C(Nc1ccccc1)N1C[C@H]2[C@@H](c3ccccc31)[C@@H](CO)N2C(=O)c1ccncc1 do in these assays?
ERp5 inh: -1.4; PglD inh: 1.7

Results for O=C(NC(=S)N1CCN(c2ccc(O)cc2)CC1)c1cccs1 ?
ERp5 inh: 5.5; NRP1-CendR mod: -2.2; PDI inh: -3.7; ARNT-TACC3 inh: 22.1; ALR H2O2 inh: 98.9*; PglD inh: 0.5

Results for CCN1CCN(CCCNC(=O)c2ccc3c(c2)N(Cc2ccccc2)CCS3)CC1 ?
ERp5 inh: 6.2; NRP1-CendR mod: 7.1; PDI inh: 8.5; ARNT-TACC3 inh: 7.3; ALR H2O2 inh: 98.9*; PglD inh: 0.2

How did O=C(Nc1nc(-c2ccccn2)cs1)c1ccc(-c2ccccc2F)o1 do in these assays?
ERp5 inh: -8.1; NRP1-CendR mod: -10.4; PDI inh: 0.8; ARNT-TACC3 inh: 43.5; PglD inh: 1.7

Results for Cc1cccc(NC(=O)C(C)SCc2nc3sc(C)c(C)c3c(=O)[nH]2)n1 (stereo unspecified) ?
ERp5 inh: 2.8; NRP1-CendR mod: -24.0; PDI inh: -2.1; ARNT-TACC3 inh: -1.8; ALR H2O2 inh: inconclusive; PglD inh: 1.8

Results for Cc1cc(NCCOCCO)n2ncc(-c3ccc(Cl)cc3)c2n1 ?
NRP1-CendR mod: 7.2; PDI inh: 1.6; ARNT-TACC3 inh: -2.5; ALR H2O2 inh: 98.2*; PglD inh: 2.1

How did O=C(Nc1ccc(F)cc1)N[C@@H]1CC[C@H](CCNS(=O)(=O)c2ccccc2F)O[C@H]1CO do in these assays?
ERp5 inh: 5.2; ARNT-TACC3 inh: -8.8; PglD inh: 3.1

What do the screens show for `COc1ccc(N2CC(NC(=O)N3CCN(c4ccccc4)CC3)CC2=O)cc1` (stereo unspecified)?
ERp5 inh: 4.8; NRP1-CendR mod: -9.9; PDI inh: 5.2; ARNT-TACC3 inh: -7.8; ALR H2O2 inh: 96.8*

Results for CCN(CC)CC(=O)c1ccc(-c2ccccc2)cc1 ?
NRP1-CendR mod: -6.0; PDI inh: 4.0; ARNT-TACC3 inh: -3.5; ALR H2O2 inh: 99.0*; PglD inh: 5.7

Results for CO[C@H]1CN(C)C(=O)c2cc(NC(=O)NC(C)C)ccc2OC[C@@H](C)N(CCC(F)(F)F)C[C@@H]1C ?
ARNT-TACC3 inh: -1.3; PglD inh: 4.4

Results for Cc1oc(-c2ccccc2)nc1CS(=O)CC(=O)N1CCc2ccccc2C1 (stereo unspecified) ?
ERp5 inh: 5.2; NRP1-CendR mod: -6.8; ARNT-TACC3 inh: 30.0; ALR H2O2 inh: 98.7*; PglD inh: -6.0

Results for O=C(COC(=O)c1ccccc1C(=O)c1ccccc1)Nc1cccc([N+](=O)[O-])c1 ?
ERp5 inh: 6.2; NRP1-CendR mod: 2.8; PDI inh: -0.3; ARNT-TACC3 inh: -2.2; ALR H2O2 inh: 5.5; PglD inh: 1.9

Results for OC[C@@H]1[C@H](c2ccc(C#CC3(O)CCCC3)cc2)[C@H]2CN(Cc3cccnc3)CCCCN12 ?
ERp5 inh: 2.4; ARNT-TACC3 inh: 6.7; PglD inh: -4.2
